Cycloheximide cs = affects cycloheximide protein synthesis inhibition readout, counter-screen. cell reporter, cycloheximide protein synthesis inhibition counterscreen. 300,000 tested, 12% active. AID 2314. max response, %; in the data active means max response mostly above about 13%, no sharp cut-off; inactive means mostly below about 14%; further: read at 38.3 µM for the half of the compounds with a filed dose; 0% is about no effect
SARS PLP yeast = inhibitors of SARS-CoV papain-like protease in yeast; 330,000 tested, 0.19% active; S. cerevisiae expressing SARS-CoV PLpro, growth rescue; Potency, µM (top dose mostly 32.9 µM), for the others: top-dose activity, positive = growth rescue, most hits filed as activators; further: potency means the concentration at half of the fitted maximal effect; 0% is about no effect; nearly all actives have a fitted effect of over 55% in size
NS1 function inh = blocks influenza NS1 protein function. Potency, µM (highest dose often 46.1 µM), without a hit: at the top dose activity, positive = more growth. 270,000 tested, 0.4% active. AID 2326; further: potency means the concentration at half of the fitted maximal effect; actives are rising curves; nearly all actives have a fitted effect of over 50% in size
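OD600 was taken as the measure of yeast growth restored by compound in an NS1-expressing S. cerevisiae strain. Cells had been washed out of glucose medium and diluted 1:100 into galactose -URA medium, pH 6.0.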
LmPK inh = inhibitors of Leishmania mexicana pyruvate kinase; Potency, µM (doses to about 57.5 µM), for inactives: at the highest dose activity change, negative = inhibition, usual class: inhibitors; Q27686; AID 1721; purified LmPK, Kinase-Glo ATP luminescence, 1 h; 290,000 tested, 0.37% active; active means well fitted curve in the direction sought with a large enough effect; inconclusive means small, poorly fitted or top-dose-only effect, or another doubt; inactive means no such curve, though single readings can be large; an effect the other way counts as inactive or inconclusive; further: potency means the concentration at half of the fitted maximal effect; on the % scale 0 is the no-effect control and ±100 the full control effect
Target sequence (Q27686 whole entry, looked up): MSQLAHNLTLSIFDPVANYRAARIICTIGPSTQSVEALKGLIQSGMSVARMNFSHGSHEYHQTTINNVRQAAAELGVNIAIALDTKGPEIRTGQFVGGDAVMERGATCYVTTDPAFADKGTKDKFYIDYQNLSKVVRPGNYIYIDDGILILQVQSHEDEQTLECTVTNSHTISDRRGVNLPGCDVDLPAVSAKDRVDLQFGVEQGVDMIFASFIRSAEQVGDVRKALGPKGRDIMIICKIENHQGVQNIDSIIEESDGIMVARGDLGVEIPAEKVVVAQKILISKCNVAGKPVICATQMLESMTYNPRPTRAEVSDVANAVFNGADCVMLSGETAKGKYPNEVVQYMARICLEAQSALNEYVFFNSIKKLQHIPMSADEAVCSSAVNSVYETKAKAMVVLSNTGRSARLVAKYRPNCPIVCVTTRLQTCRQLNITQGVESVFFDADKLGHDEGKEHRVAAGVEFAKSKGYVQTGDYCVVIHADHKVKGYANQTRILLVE
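ATP generated from ADP (0.1 mM) and PEP (0.5 mM) by 0.1 nM LmPK over 1 h at room temperature (pH 7.2 imidazole buffer) was detected by coupled luciferase luminescence. Values were normalized to uninhibited and no-enzyme wells.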
Shiga toxin inh = blocks Shiga toxin action in Vero cells. inhibition, % at 38.7 µM. 290,000 tested, 9.2% active. Vero cells, Shiga toxin protein synthesis inhibition reporter; in the data active means inhibition mostly above about 28%, no sharp cut-off; inactive means mostly below about 43%; further: 0% is about no effect
TbPYK inhibitor = blocks Trypanosoma brucei pyruvate kinase; Q57TT1; TbPYK enzyme, Kinase-Glo Plus ATP luminescence, 45 min; Potency, µM (top dose mostly 76.8 µM), for inactives: at the top dose activity, negative = inhibition, usual class: inhibitors; 410,000 tested, 0.12% active; active means well fitted curve in the direction sought with a large enough effect; inconclusive means small, poorly fitted or top-dose-only effect, or another doubt; inactive means no such curve, though single readings can be large; an effect the other way counts as inactive or inconclusive; further: potency means the concentration at half of the fitted maximal effect; on the % scale 0 is the no-effect control and ±100 the full control effect; nearly all actives have a fitted effect of over 50% in size
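Luminescence from Kinase-Glo Plus, added after a 45-minute room-temperature reaction, served as the end-point read-out. The enzyme and substrate were preincubated with compound before ADP (130 uM final) initiated turnover. Concentration-effect curves came from normalized qHTS data.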
* = called active by the depositor. Shown is part of a subset that was picked to be rich in hits. Unless noted, the call rests on the fitted dose curve.

CC(O)CNc1ncnc2cc(-c3ccc(F)cc3)sc12 (centres undefined) was read as Cycloheximide cs 15.2*, SARS PLP yeast -1.3%, NS1 function inh 0.6%, LmPK inh 1.2%, Shiga toxin inh 78.6* and TbPYK inhibitor 2.6%.
For COc1ccccc1C1CCN(Cc2ccc(C)cc2)CC1 the results were Cycloheximide cs -3.6, SARS PLP yeast 1.8%, NS1 function inh -5.0%, LmPK inh -3.2%, Shiga toxin inh -5.9 and TbPYK inhibitor 4.3%.
Screening COc1cccc(C(c2sc3nc(C)nn3c2O)N2CCN(c3ccccc3F)CC2)c1 (centres undefined) returned Cycloheximide cs -1.4, SARS PLP yeast 17.0%, NS1 function inh -22.2%, LmPK inh 7.2%, Shiga toxin inh -8.2 and TbPYK inhibitor -0.3%.
O=C(N/N=C/C(Cl)=C/c1ccccc1)c1ccccn1 was read as Cycloheximide cs 32.5*, SARS PLP yeast -3.6%, NS1 function inh -8.9%, LmPK inh inconclusive, Shiga toxin inh 75.8* and TbPYK inhibitor 1.3%.
CC(=O)COC(=O)c1ccc2noc(-c3ccccc3)c2c1 was read as Cycloheximide cs 13.9*, SARS PLP yeast -1.3%, NS1 function inh 7.8%, LmPK inh -6.7%, Shiga toxin inh 59.2* and TbPYK inhibitor -0.7%.
For O=C(Nc1ccc(-c2nc3cccnc3s2)cc1)c1ccc(Br)o1 the results were Cycloheximide cs 47.0*, SARS PLP yeast -8.2%, NS1 function inh -34.8%, LmPK inh 0.1%, Shiga toxin inh 52.6* and TbPYK inhibitor 4.3%.
For O=C(N/N=C/C=C/c1ccco1)c1cccnc1 the results were Cycloheximide cs -2.9, SARS PLP yeast -13.2%, NS1 function inh 11.7%, LmPK inh 2.6%, Shiga toxin inh -7.5 and TbPYK inhibitor -3.4%.
Screening O=C(N/N=C/c1ccc[nH]1)c1ccc(Cl)cc1 returned Cycloheximide cs 34.0*, SARS PLP yeast -1.9%, NS1 function inh 6.3%, LmPK inh -3.2%, Shiga toxin inh 39.4* and TbPYK inhibitor -15.9%.
`COC(=O)c1ccc(COC(=O)c2cccn2C)o1` gave Cycloheximide cs 23.7*, SARS PLP yeast -2.6%, NS1 function inh -10.7%, LmPK inh 1.5%, Shiga toxin inh 139.7* and TbPYK inhibitor 0.0%.
For O=C(/C=C/c1ccc2c(c1)OCO2)NCC1CCCO1 (centres undefined) the results were Cycloheximide cs 36.9*, SARS PLP yeast -6.3%, LmPK inh -6.8%, Shiga toxin inh 63.2* and TbPYK inhibitor -0.7%.
`O=C(COc1ccc(Br)cc1)N(Cc1ccccc1)c1ccccn1` gave Cycloheximide cs 15.5, SARS PLP yeast -10.1%, NS1 function inh -5.6%, LmPK inh 0.2%, Shiga toxin inh 52.7* and TbPYK inhibitor 3.8%.
Screening CC(=O)c1cnc2c(-c3ccccc3)cnn2c1C returned Cycloheximide cs 18.5*, SARS PLP yeast 6.3%, NS1 function inh -14.3%, LmPK inh 1.1%, Shiga toxin inh 27.3 and TbPYK inhibitor -0.9%.
Screening Nc1cnc(CNc2ccccc2Cl)cn1 returned Cycloheximide cs 14.1, SARS PLP yeast -2.2%, NS1 function inh 2.2%, LmPK inh -6.2%, Shiga toxin inh 32.0* and TbPYK inhibitor -1.4%.
COCCNC(=O)NC12CC3CC(CC(C3)C1)C2 was read as Cycloheximide cs -2.9, SARS PLP yeast 0.1%, LmPK inh 0.3%, Shiga toxin inh -3.5 and TbPYK inhibitor 1.4%.
`O=C(CSc1nnc(Cc2ccccc2)o1)NCc1ccc2c(c1)OCO2` gave Cycloheximide cs 5.1, SARS PLP yeast -1.5%, LmPK inh -0.9%, Shiga toxin inh -8.6 and TbPYK inhibitor 2.0%.
COc1ccccc1NC(=O)c1sc2nc3n(c(=O)c2c1C)N=C(c1cccc(Br)c1)CS3 was read as TbPYK inhibitor -4.2%.
CCOc1ccc(NC(=S)NC(=O)/C=C/c2ccco2)cc1 was read as Cycloheximide cs 13.2*, SARS PLP yeast 7.0%, NS1 function inh 12.4%, LmPK inh 0.7% and TbPYK inhibitor -7.6%.
For C=CCN(CC=C)S(=O)(=O)c1ccc(NC(=S)NC(=O)/C=C/c2ccccc2)cc1 the results were Cycloheximide cs 6.9, SARS PLP yeast -1.3%, NS1 function inh 2.5%, LmPK inh 0.9%, Shiga toxin inh 7.1 and TbPYK inhibitor -1.6%.
Screening COC(=O)C1=C(C)NC(C)=C(C(=O)OCCCN2CCC(c3ccccc3)(c3ccccc3)CC2)C1c1cccc([N+](=O)[O-])c1 (centres undefined) returned TbPYK inhibitor 0.0%.
C=CCSc1nc(=O)n2ccc(C)cc2n1 was read as Cycloheximide cs 27.6*, SARS PLP yeast -2.3%, LmPK inh 10.4%, Shiga toxin inh 36.5 and TbPYK inhibitor 1.9%.
For O=C(NCC(F)(F)F)c1cc2c(c(-c3cccc(-c4ccccc4F)c3)n1)[C@@H](CCO)N(C(=O)CC1CC1)C2 the results were TbPYK inhibitor -6.4%.
Cc1ccc(NC(=S)NNC(=O)c2nnn(-c3ccccc3)c2C)cc1 was read as Cycloheximide cs 37.0*, SARS PLP yeast 17.4%, NS1 function inh 26.3%, LmPK inh 0.7%, Shiga toxin inh 59.3* and TbPYK inhibitor inconclusive.
`CC(=O)Nc1ccc(C(=O)N2CCCC(c3cc(C(=O)Nc4ccccc4)no3)C2)cc1` (centres undefined) gave TbPYK inhibitor 2.8%.
`C/C(CC(=O)Nc1ccc(N(C)C)cc1)=N\NC(=O)c1ccc(F)cc1` gave Cycloheximide cs 31.0*, SARS PLP yeast 1.3%, NS1 function inh -6.9%, LmPK inh 1.3%, Shiga toxin inh 36.0* and TbPYK inhibitor -1.0%.
For CCOc1ccc(N2CC(C(=O)Nc3ccccc3C(=O)NC3CC3)CC2=O)cc1 (centres undefined) the results were Cycloheximide cs -0.8, SARS PLP yeast -0.7%, NS1 function inh -2.8%, LmPK inh -1.4%, Shiga toxin inh -10.7 and TbPYK inhibitor -6.4%.
Screening C[C@H]1CN([C@@H](C)CO)C(=O)CCCn2nncc2CO[C@H]1CN(C)C(=O)c1ccc2ccn(C)c2c1 returned TbPYK inhibitor 2.5%.
`Cc1ccc2nc(NC(=O)CCn3cccc3)sc2c1` gave Cycloheximide cs 22.5*, SARS PLP yeast 0.5%, LmPK inh -13.3%, Shiga toxin inh 53.0* and TbPYK inhibitor 2.1%.
`Cc1ccc(NC(=O)CN(C)C(=O)CSc2ccccc2F)cc1` gave SARS PLP yeast -3.4% and TbPYK inhibitor -7.4%.
CC1CCN(S(=O)(=O)c2ccc3c(c2)N(CC(=O)NCC(C)c2ccccc2)C(=O)CO3)CC1 (centres undefined) was read as TbPYK inhibitor -1.6%.

Screening data from PubChem BioAssay.
